Most compounds without a hit are left out; they make up all but 1.3% or so of the library.
CRFR2-BP ag = agonists of CRF-BP/CRF-R2 complex, primary screen, cell-based, HEK293, calcium dye fluorescence, uHTS. CRF-binding protein / CRF receptor 2 complex (human). calcium dye fluorescence (FLIPR); percent of saturating CRF peptide response. activation, % at 13.2 µM. 350,000 compounds, 0.46% hits;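 active = activation of at least 50%, plus an integration ratio under a set limit after plate pattern correction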
CRFR2-BP antag = antagonists of CRF-BP/CRF-R2 complex, primary screen, cell-based, HEK293, calcium dye fluorescence, uHTS; CRF-induced calcium fluorescence; inhibition, % at 11.8 µM; 350,000 compounds, 0.59% hits;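 active = inhibition of the ligand-induced calcium signal above about 50% at the single tested concentration, limit read from the data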
cardiac RTF act = cardiac RTF calcium sensitivity activators, primary screen, biochemical, IANBD-TnC fluorescence, EC20 calcium. 340,000 compounds, 0.24% hits. activation, % at 7.2 µM. Troponin I, cardiac muscle (Homo sapiens) + Troponin T, cardiac muscle (Homo sapiens) + …. AID 493008, 2010. IANBD-labeled TnC RTF fluorescence at EC20 calcium; 0% EC20 calcium, 100% full calcium;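 active = activation above the mean over all tested compounds plus 3 SD, cut at about 30% in these data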;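 also: rise in fluorescence read as greater calcium sensitivity of cardiac thin filaments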
LANA DNA inh = inhibitors of KSHV C-LANA binding to DNA, primary screen, biochemical, fluorescence polarization, FAM-LBS DNA, MBP-C-LANA, single point | Kaposi's sarcoma herpesvirus LANA C-terminal domain (residues 932-1162) DNA binding | inhibition, % at 9 µM | 340,000 compounds, 0.078% hits | AID 504423, 2011;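 active = highest replicate inhibition at or above 60% at 9 µM, even if other replicates fall short; inactive = all replicates below 60% inhibition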
RTF Ca sens inh = cardiac RTF calcium sensitivity inhibitors, primary screen, biochemical, IANBD-TnC fluorescence, EC70 calcium | Troponin I, cardiac muscle (Homo sapiens) + Troponin T, cardiac muscle (Homo sapiens) + … | 340,000 compounds, 0.12% hits | AID 493244, 2011 | IANBD-labeled cardiac RTF, Ca2+ fluorescence | inhibition, % at 7.15 µM;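 active = inhibition above the mean inhibition of all tested compounds plus 3 SD, cut at about 17% in these data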;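 also: assay run at fixed EC70 calcium of 1.6 mM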
Keap1-Nrf2 PPI = Keap1-Nrf2 protein-protein interaction inhibitors, primary screen, biochemical, fluorescence polarization, single point | Kelch-like ECH-associated protein 1 (Homo sapiens), Q14145 | Keap1 Kelch-Nrf2 peptide fluorescence polarization, 1536-well | inhibition, % at 9.4 µM | 340,000 compounds, 0.15% hits | AID 504523, 2011; in the data active = inhibition above about 12%;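 also: human Keap1 Kelch domain with fluorescein labeled Nrf2 9mer peptide probe; higher means more block of Keap1 binding to Nrf2 peptide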
Target sequence (Q14145 whole entry, looked up, the tested form may be a part): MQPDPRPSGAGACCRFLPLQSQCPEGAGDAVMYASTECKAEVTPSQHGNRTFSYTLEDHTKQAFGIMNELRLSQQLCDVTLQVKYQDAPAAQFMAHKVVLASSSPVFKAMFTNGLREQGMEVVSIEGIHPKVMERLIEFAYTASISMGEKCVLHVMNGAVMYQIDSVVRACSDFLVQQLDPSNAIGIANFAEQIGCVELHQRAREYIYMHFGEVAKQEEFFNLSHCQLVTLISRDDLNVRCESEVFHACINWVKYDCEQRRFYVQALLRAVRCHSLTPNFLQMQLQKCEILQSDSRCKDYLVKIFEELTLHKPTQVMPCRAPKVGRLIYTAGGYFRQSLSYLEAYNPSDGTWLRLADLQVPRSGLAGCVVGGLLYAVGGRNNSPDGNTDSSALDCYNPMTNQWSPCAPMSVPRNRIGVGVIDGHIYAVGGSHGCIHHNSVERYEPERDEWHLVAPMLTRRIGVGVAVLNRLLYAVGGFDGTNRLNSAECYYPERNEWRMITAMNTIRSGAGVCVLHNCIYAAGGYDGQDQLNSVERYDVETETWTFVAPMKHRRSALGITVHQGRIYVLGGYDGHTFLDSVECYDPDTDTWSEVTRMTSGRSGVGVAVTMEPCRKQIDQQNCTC
RTF inh confirm = cardiac RTF calcium sensitivity inhibitors, confirmation, biochemical, fluorescence readout; reconstituted cardiac thin filaments; 360 compounds, 8% hits; AID 504635, 2011; inhibition, % at 7.15 µM; shares compounds with RTF Ca sens inh; in the data active = inhibition above about 18%
A number is an active result; n = inactive; x = no result given; ! = not confirmed by another sample.

SMILES | CRFR2-BP ag | CRFR2-BP antag | cardiac RTF act | LANA DNA inh | RTF Ca sens inh | Keap1-Nrf2 PPI | RTF inh confirm
O=c1c([N+](=O)[O-])c(NCCN2CCCCCC2)c2ccccc2n1-c1ccccc1 | n | n | n | n | n | n | x
COc1ccccc1NC(=O)N(CCN1CCCC1)Cc1cc2cc(C)ccc2[nH]c1=O | n | n | n | n | n | n | x
CC(=O)Nc1cc(C(=O)N2CCc3ccccc3C2)ccc1Sc1ccc(C)cc1 | n | n | n | n | 17 | n | n
c1ccc(CCc2cn(C[C@H]3CC[C@@H]([C@@H]4CC[C@H](Cn5cc(CCc6ccccc6)nn5)O4)O3)nn2)cc1 | n | n | n | n | n | n | x
COc1ccc(NC(=O)CN(C)C(=O)c2c(C)nn(-c3ccccc3)c2Cl)cc1 | n | n | n | n | n | n | x
CC1(C)CC(=O)C2=C(C1)N(Cc1ccco1)C(=O)NC2(C(F)(F)F)C(F)(F)F | n | n | n | n | 18 | n | n
Cc1cccc(NC(=O)c2ccc(N3C(=O)C4C5C=CC(C6CC56)C4C3=O)cc2)c1 (centres undefined) | n | n | n | n | n | n | x
CC1(C)CC(=O)C2=C(C1)Nc1ccccc1NC2c1cccs1 (centres undefined) | n | n | n | n | 19 | n | n
CC(=O)Nc1ccc(NS(=O)(=O)c2ccccc2)cc1 | n | n | n | n | n | n | x
C=CCOC(=O)C1=C(C)Nc2ncnn2C1c1cc(Br)ccc1F (centres undefined) | n | n | n | n | n | n | x
CCN(CC)S(=O)(=O)c1ccc(N/N=C/c2ccccc2OCC(=O)O)c([N+](=O)[O-])c1 | n | n | n | n | 19 | n | n
COc1ccc(C(=O)c2ccccc2O)c(O)c1 | n | n | n | n | 17 | n | n
Fc1ccc([C@@H]2CCNC[C@H]2COc2ccc3c(c2)OCO3)cc1 | n | n | n | n | 20! | n | n
S=c1[nH]nc(-c2ccco2)n1/N=C/C=C/c1ccco1 | n | n | n | n | 18 | n | n
O=C(CN1C(=O)CCSc2ccccc21)Nc1ccc(F)cc1 | n | n | n | n | n | n | x
Nc1c(S(=O)(=O)c2cccs2)c2nc3ccccc3nc2n1/N=C/c1cccc(O)c1 | n | n | n | n | 20 | n | n
COc1cc(-c2nnc(SCc3cc(=O)oc4cc(O)c(O)cc34)o2)cc(OC)c1OC | n | n | n | n | 30 | n | 17
Nc1c(C(=O)NC2CC2)sc2nc3c(c(-c4ccco4)c12)CC/C3=C/c1ccco1 | n | n | n | n | 31 | n | 98
O=C(NCCc1c[nH]c2ccccc12)C(=O)NCC1OCCN1S(=O)(=O)c1ccccc1 (centres undefined) | n | n | n | n | 18 | n | n
N#Cc1nc(COc2ccc(F)cc2)oc1N1CCCCC1 | n | n | n | n | 24 | n | n
COc1ccc(C(=O)Nn2c(SCC(=O)N3CCC(C)CC3)nc3ccccc3c2=O)cc1 | n | n | n | n | n | n | x
CCCN(CCC)C(=O)CSc1nc2ccsc2c(=O)n1NC(=O)c1ccccc1 | n | n | n | n | n | n | x
O=C(OCC1CC(c2ccccc2)=NO1)c1ccc(Br)cc1 (centres undefined) | n | n | n | n | 18 | n | n
COc1cc(/C=C2\SC(=S)N(C(C(=O)O)c3ccccc3)C2=O)cc(OC)c1OC (centres undefined) | n | n | n | n | 28 | n | n
O=C(O)c1[nH]c2ccccc2c1C(c1cc(Cl)cc([N+](=O)[O-])c1O)c1c(C(=O)O)[nH]c2ccccc12 | n | n | n | n | 22 | n | n
O=C(O)CSc1nc2sc3c(c2c(=O)n1Cc1ccccc1)CCCCC3 | n | n | n | n | n | n | x
Cc1c(C(=O)NCC2CCCO2)cccc1[N+](=O)[O-] (centres undefined) | n | n | n | n | n | n | x
